The list is not random: actives were taken first. Their share in the collection is about 3.6%.
Rango dissoc inh: inhibitors of RanGTP-induced Rango-importin beta complex dissociation; Biochemical FRET Rango-importin beta, RanGTP-induced dissociation; Potency, µM (top dose mostly 46.1 µM), for inactives: at the top dose activity change, negative = inhibition; O95149+P62826; 340,000 compounds, 0.071% hits; calls by dose curve; further: potency means the concentration at half of the fitted maximal effect; % of control where 0% means no effect; nearly all actives have a fitted effect of over 45% in size
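Compounds sat 5 min at room temperature with 0.1 uM Rango biosensor plus 0.25 uM importin beta, then FRET pre-read. RanGTP-RCC1 (0.6 uM Ran, 2mM GTP, 0.2 uM RCC1) added for 45 min, and the CFP/YFP post-read measured blocked complex dissociation.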
PI5P4K alpha inh: PI5P4K alpha (human) kinase inhibition; PI5P4Kalpha enzyme, ADP-Glo luminescence, 60 min; hits give low values; max response, %; 330,000 compounds, 1.2% hits; AID 652105; active means max response of -50% or lower; inconclusive means between -30% and -50%; inactive means -30% or higher; further: value at the top dose of about 77 µM; on the % scale 0 is the no-effect control and ±100 the full control effect
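Luminescence from ADP-Glo served as readout of PI5P4Kalpha activity in a qHTS format. Reaction: enzyme, substrate, compound, ATP at 5 microM final, 60 min at RT.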
KAT2A inh: inhibitors of human GCN5L2 histone acetyltransferase; Potency, µM (highest dose often 58.9 µM), inactives show top-dose activity change, negative = inhibition, hits mostly inhibitors; Q92830; GCN5L2 HAT assay, ThioGlo1 CoA-SH fluorescence; AID 504327; 390,000 compounds, 0.21% hits; further: potency means the concentration at half of the fitted maximal effect; on the % scale 0 is the no-effect control and ±100 the full control effect
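Titration-based screen in which CoA formation is detected via maleimide probe ThioGlo1 (50uM) turning fluorescent on thiol reaction; substrates H3(1-25) 75uM and acetyl-CoA 70uM, GCN5L2 20nM, 20 min incubation at room temperature.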
Rango complex inh: inhibitors of Rango-importin beta complex formation; Q14974; Rango CFP/YFP FRET sensor + importin beta, 45 min; Potency, µM (top dose mostly 92.2 µM), for the others: top-dose inhibition of complex formation; 340,000 compounds, 0.031% hits; calls by dose curve;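 further: potency means the concentration at half of the fitted maximal effect; 0% = DMSO wells and 100% = buffer wells lacking importin beta; nearly all actives have a fitted effect of over 15% in size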
Target sequence (Q14974 whole entry, looked up): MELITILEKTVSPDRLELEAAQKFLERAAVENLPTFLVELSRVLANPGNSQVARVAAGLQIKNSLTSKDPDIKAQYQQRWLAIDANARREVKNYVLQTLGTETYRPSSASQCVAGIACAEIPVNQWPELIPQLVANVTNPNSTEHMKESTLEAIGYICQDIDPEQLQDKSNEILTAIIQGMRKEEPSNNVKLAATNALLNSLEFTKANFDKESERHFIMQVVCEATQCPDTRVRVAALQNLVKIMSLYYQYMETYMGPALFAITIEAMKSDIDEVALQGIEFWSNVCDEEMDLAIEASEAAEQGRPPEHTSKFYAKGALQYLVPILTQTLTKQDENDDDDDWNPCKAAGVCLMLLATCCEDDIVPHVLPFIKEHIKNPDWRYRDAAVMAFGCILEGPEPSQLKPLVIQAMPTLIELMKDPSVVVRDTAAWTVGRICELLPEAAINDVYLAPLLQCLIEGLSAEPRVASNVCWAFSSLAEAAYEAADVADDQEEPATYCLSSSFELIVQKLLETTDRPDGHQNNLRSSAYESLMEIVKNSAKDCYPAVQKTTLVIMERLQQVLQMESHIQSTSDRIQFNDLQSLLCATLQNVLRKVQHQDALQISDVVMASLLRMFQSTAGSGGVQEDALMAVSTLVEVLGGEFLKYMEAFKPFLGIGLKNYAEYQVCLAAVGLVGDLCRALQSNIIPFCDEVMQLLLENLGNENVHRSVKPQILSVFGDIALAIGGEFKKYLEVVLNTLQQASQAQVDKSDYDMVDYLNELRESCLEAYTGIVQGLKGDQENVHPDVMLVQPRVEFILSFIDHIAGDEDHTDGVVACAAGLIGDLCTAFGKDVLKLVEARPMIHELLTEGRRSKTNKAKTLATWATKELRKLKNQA
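FRET biosensor (snurportin 1 IBB flanked by EYFP and cerulean), 50 nM, with compound 5 min, then 0.125 microM importin beta in PBS, 1 mM DTT, 0.02% Tween-20, 0.1% BSA. CFP/YFP ratio read after 45 min at room temperature; pre-read flags interference.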
PLK1 PBD block: blocks phosphopeptide binding to human PLK1 polo-box domain. P53350. Plk1 PBD binding of FITC phosphopeptide, fluorescence polarization. Potency, µM, without a hit: max response, negative = inhibition, most hits filed as inhibitors. 360,000 compounds, 2.8% hits. AID 720504; further: potency means the concentration at half of the fitted maximal effect; series mostly up to about 57 µM; on the % scale 0 is the no-effect control and ±100 the full control effect; nearly all actives have a fitted effect of over 65% in size
VDR inhibitor: inhibitors of human vitamin D receptor. VDR-SRC2-3 peptide fluorescence polarization, 2 h. Potency, µM, for the others: max response, negative = inhibition, usual class: inhibitors. 400,000 compounds, 0.93% hits. AID 504847; further: potency means the concentration at half of the fitted maximal effect; on the % scale 0 is the no-effect control and ±100 the full control effect
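Inhibition of the VDR/SRC2-3 peptide interaction is quantified by fluorescence polarization. Compounds (23 nl, pintool) incubate with the reagents for 2 hours at ambient room temperature.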
TbPYK inh: confirmation of Trypanosoma brucei pyruvate kinase inhibitors; shares compounds with PLK1 PBD block; Potency, µM (highest dose often 76.9 µM), for inactives: top-dose activity change, negative = inhibition, most hits filed as inhibitors; 890 compounds, 67% hits; recombinant TbPYK, Kinase-Glo ATP luminescence; further: potency means the concentration at half of the fitted maximal effect; on the % scale 0 is the no-effect control and ±100 the full control effect; nearly all actives have a fitted effect of over 70% in size
TbPYK ADP-Glo: TbPYK inhibition, orthogonal confirmation | shares compounds with PLK1 PBD block | recombinant TbPYK, ADP-Glo luminescence, 60 min | Potency, µM (series often up to 76.9 µM), inactives show at the highest dose activity change, negative = inhibition, usual class: inhibitors | 890 compounds, 62% hits | AID 720584; further: potency means the concentration at half of the fitted maximal effect; on the % scale 0 is the no-effect control and ±100 the full control effect; nearly all actives have a fitted effect of over 75% in size
Active calls of the source: *; ? = inconclusive; . = no result given. Unless noted, the call rests on the fitted dose curve; in most records, active means well fitted curve in the direction sought with a large enough effect; inconclusive means small, poorly fitted or top-dose-only effect, or another doubt; inactive means no such curve, though single readings can be large; an effect the other way counts as inactive or inconclusive.

SMILES | Rango dissoc inh | PI5P4K alpha inh | KAT2A inh | Rango complex inh | PLK1 PBD block | VDR inhibitor | TbPYK inh | TbPYK ADP-Glo
O=C1CCCC(=O)N1c1ccc(F)cc1 | 4% | -6 | 1% | -5% | -7% | -5% | . | .
Cc1ccc(S(=O)(=O)N2CCN(c3nc(-c4ccc(CN5CCNCC5)s4)nc4ccccc34)CC2)cc1 | . | . | . | . | . | -21% | . | .
O=C(O)c1ccc2nc(-c3ccco3)c(-c3ccco3)nc2c1 | ? | ? | -17% | ? | 12µM* | ? | 14µM* | 16µM*
COC(=O)/C(=N/Nc1ccccc1C)Sc1nnc(C(O)c2ccccc2)n1-c1ccccc1 (stereo not drawn) | -12% | -19 | -10% | 2% | -10% | 6% | 35µM* | 35µM*
NC(=O)c1c(NC(=O)c2ccncc2)sc2c1CCCC2 | -5% | -6 | -12% | ? | -22% | 5% | . | .
COc1ccc(C2/C=C\CN(C(=O)C3CCCCC3)C(C)C(=O)N2Cc2ccc(F)cc2)cc1 (stereo not drawn) | . | . | . | . | . | -30% | . | .
COc1cccc(NC(=O)CSc2nc(=O)[nH]c3c2CCCC3)c1 | . | . | -1% | . | . | -7% | . | .
COc1ccc(NC(=O)c2cc(C3CC3)nc3c2c(C)nn3-c2ccc(C)cc2)cc1OC | . | . | 6% | . | . | 17% | . | .
Cc1ccc2c(c1)sc[n+]2Cc1ccccc1 | 18% | . | -5% | 1% | 3µM* | 25µM* | -20% | ?
CC1CCN(CC2CCN(C(=O)NCc3ccc(F)cc3)CC2)CC1 | . | . | 0% | . | . | 12% | . | .
Cc1ccc(NC(=O)CN2CCSc3ccc(S(=O)(=O)N4CCCC4)cc32)cc1C | . | . | -19% | . | . | 15% | . | .
O=C(c1cccc(S(=O)(=O)N2CCc3ccccc3C2)c1)N1CCN(c2ccc(O)cc2)CC1 | 2% | -13 | -4% | 0% | -3% | -2% | 5µM* | 14µM*
O=C(Nc1nnc(S(=O)(=O)N2CCCc3ccccc32)s1)c1ccc(Cl)cc1 | . | . | 2% | . | . | 0% | . | .
O=C1/C(=C\c2ccncc2)CCc2ccccc21 | -6% | -28 | -4% | -2% | -8% | 79µM* | ? | 7%
O=C(O)CN1C(=O)C2C3CC(C2C1=O)C1C(c2ccccc2)c2sc(=O)[nH]c2SC31 (stereo not drawn) | ? | -5 | -2% | ? | ? | -21% | . | .
O=C(/C=C/c1ccco1)NCC(=O)N/N=C/c1ccc(Cl)cc1 | -6% | -29 | -4% | 1% | -9% | 7% | . | .
O=C1c2cccc3cccc(c23)C(=O)C1(O)O | -5% | ? | . | 2% | ? | ? | 6.3µM* | 5µM*
CCCCC(=O)NNC(=S)NC(=O)c1cccc([N+](=O)[O-])c1 | -6% | . | -18% | 4% | ? | ? | . | .
O=S(=O)(O)c1cc(O)c(N=Nc2ccc(O)cc2O)c2ccccc12 | -6% | -78* | . | ? | ? | 52% | 11µM* | ?
CCOc1ccccc1-n1c(=S)sc2c(=O)n(-c3ccccc3)c(=S)[nH]c21 | 2% | -21 | -12% | 2% | 3% | -28% | 11µM* | 11µM*
Cc1c([N+](=O)[O-])cc(N2C(=O)C=CC2=O)cc1[N+](=O)[O-] | 22% | -66* | . | -3% | 2.7µM* | -7% | 4µM* | 7.9µM*
O=C1C(=Cc2ccc(F)cc2)CCc2ccccc21 | . | ? | . | . | -15% | . | 28µM* | 10%
Cn1c(N=Nc2ccc(N3CCOCC3)cc2)[n+](C)c2ccccc21 | 14% | ? | 1% | 0% | -7% | ? | 16µM* | 13%
CCN(CC)c1ccc(NC(=O)Cn2cc3c(n2)CCC(C)C3)c(C)c1 (stereo not drawn) | 1% | 0 | -1% | 4% | 0% | 1% | 22µM* | ?
COc1ccccc1OCCn1c(C(C)Oc2ccccc2)nc2ccccc21 (stereo not drawn) | . | . | -19% | . | . | 10% | . | .
SMILES | Rango dissoc inh | PI5P4K alpha inh | KAT2A inh | Rango complex inh | PLK1 PBD block | VDR inhibitor | TbPYK inh | TbPYK ADP-Glo
CN1Cc2c(N3CCOCC3)nc(SCCC#N)c(C#N)c2CC1(C)C | ? | -1 | -4% | ? | -10% | -14% | . | .
O=C(CSc1ccc(-c2ccco2)nn1)c1ccc(F)cc1 | -9% | -69* | -16% | -4% | ? | ? | 25µM* | 32µM*
Cc1ccsc1/C=N/Nc1nc(=O)[nH]nc1C | -6% | ? | -17% | 3% | 1% | -8% | 18µM* | 8%
COc1cccc(C2C(C(=O)Nc3ccccc3)=C(C)N=c3s/c(=C/c4ccc(OCC(=O)O)cc4)c(=O)n32)c1 (stereo not drawn) | ? | ? | -11% | ? | -11% | -14% | . | .
CCCCN(C)CCNC(=O)c1ccc(Cn2c(=S)[nH]c3ccc(Br)cc3c2=O)cc1 | -5% | 5 | -3% | -2% | ? | 15% | 20µM* | 13µM*
Oc1ccc(/C=N/Nc2nccnc2Cl)cc1 | -4% | -65* | -17% | -2% | -11% | -13% | 16µM* | 13%
Cc1ccccc1-n1c(C)cc(/C=C(\C#N)C(=O)NCC2CCCO2)c1C (stereo not drawn) | -6% | 0 | -10% | -1% | -9% | 9% | . | .
OC[C@H]1OC(O)(CN2CCOCC2)[C@H](O)[C@@H]1O (stereo partly drawn) | . | . | 25% | . | . | 5% | . | .
COc1ccc(NC(=O)/C(C#N)=C\c2cc(C)n(-c3ccc(Oc4ccc([N+](=O)[O-])cn4)cc3)c2C)cc1 | 7% | -19 | -7% | -1% | -8% | -10% | . | .
Cc1cc(O)c(-c2cc(O)c(C)cc2O)cc1O | 0% | -67* | 16µM* | 4% | 4.7µM* | 25µM* | 32µM* | 11µM*
O=[N+]([O-])c1ccc(N/N=C/c2cccc(O)c2O)c(S(=O)(=O)N2CCOCC2)c1 | ? | ? | -7% | 0% | -4% | 11% | . | .
COC(=O)c1ccc2nc(-c3ccco3)c(Cc3cccc(F)c3)n2c1 | . | ? | . | . | ? | . | 11µM* | 7.9µM*
CCN(CC)c1ccc(N)cc1S(=O)(=O)Nc1ccccc1OC | -10% | ? | -25% | 4% | 3.4µM* | 40µM* | 7.9µM* | 11µM*
COC(=O)c1ccc2c(=O)n(Cc3ccc(C(=O)NCCCN4CCC(C)CC4)cc3)c(=S)[nH]c2c1 | -10% | 6 | -1% | 0% | -11% | 0% | 18µM* | 16µM*
O=C(c1ccc2ncsc2c1)N1CCCCC1 | 0% | -5 | -10% | -3% | 1% | -10% | ? | ?
Cc1oc2c(C)c3oc(=O)c(CC(=O)N4CCCCC4)c(C)c3cc2c1C | . | . | -3% | . | . | -3% | . | .
Cc1nnc(N=c2ssnc2Cl)o1 | 6% | -101* | 2.8µM* | 0% | 1.7µM* | ? | 4.5µM* | 5µM*
Cc1cccc(OCC(=O)NC(=S)NNC(=O)c2ccncc2)c1 | 1% | -73* | ? | 1% | 5.3µM* | 71µM* | 3.5µM* | 5.6µM*
COc1ccc(CNC(=O)CCC(=O)N2CC3CCCN3c3ccccc32)cc1 (stereo not drawn) | . | . | 4% | . | . | 20% | . | .

Assay outcomes: PubChem BioAssay, National Center for Advancing Translational Sciences (NCATS)
